# Sampled rows, rich in hits. Any-hit rate of the full collection: about 4.7%.
# D1 PAM – Potentiators of Human D1 Dopamine Receptor: qHTS; HEK293 TREx D1 cells, calcium flux, dopamine EC20 potentiation; potentiation, % at 10 µM; 360,000 tested, 0.036% active; AID 504651, 2011; in the data active = potentiation above about 30%
# Target sequence (P21728 whole entry, looked up): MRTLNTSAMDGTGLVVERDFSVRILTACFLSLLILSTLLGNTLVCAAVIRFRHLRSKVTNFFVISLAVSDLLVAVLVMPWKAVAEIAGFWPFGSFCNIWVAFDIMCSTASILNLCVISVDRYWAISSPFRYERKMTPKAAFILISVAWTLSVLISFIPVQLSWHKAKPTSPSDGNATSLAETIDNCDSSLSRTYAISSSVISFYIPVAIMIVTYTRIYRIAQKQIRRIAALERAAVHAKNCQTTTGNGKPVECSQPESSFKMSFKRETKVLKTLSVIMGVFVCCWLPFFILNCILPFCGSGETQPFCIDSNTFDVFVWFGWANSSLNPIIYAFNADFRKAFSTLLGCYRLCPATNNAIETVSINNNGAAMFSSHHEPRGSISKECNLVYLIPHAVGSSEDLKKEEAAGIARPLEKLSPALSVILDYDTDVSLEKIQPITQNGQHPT
# D1 ag – Allosteric Agonists of the Human D1 Dopamine Receptor: qHTS; D(1A) dopamine receptor (Homo sapiens), P21728; HEK293 T-REx D1 cells, calcium flux, agonist mode; activation, % at 2 µM; 360,000 tested, 1% active; AID 504660, 2011
#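 Agonism was scored from calcium flux recorded over 180 s (1 read/s) after pintool compound addition, following a 10-cycle baseline. Cells were inducible force-coupled HEK293 TREx D1, plated overnight at 30 C and loaded with no-wash calcium dye.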
# D1 antag – Antagonist of Human D 1 Dopamine Receptor: qHTS | D(1A) dopamine receptor (Homo sapiens), P21728 | HEK293 TREx D1 cells, calcium flux, dopamine EC80; active compounds read low | 360,000 tested, 3.2% active | AID 504652, 2011 | activity change, negative = inhibition, % at 10 µM; in the data active = activity change below about -30%
#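 Tetracycline-induced HEK293 T-REx cells with force-coupled D1 receptor were loaded with a no-wash calcium dye. Compound was added after a 10 s baseline and read kinetically for 180 s; EC80 dopamine was then added and calcium flux followed another 180 s.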
# TRHR PAM – qHTS for Small Molecule Agonists and Allosteric Enhancers of Human TRH Receptor: Primary Screen for Enhancers; 360,000 tested, 0.66% active; enhancement, % at 2 µM; TRHR cells, fluo-8 calcium fluorescence, EC20 TRH enhancement; AID 493056, 2011; Thyrotropin-releasing hormone receptor (Homo sapiens), P34981; in the data active = enhancement above about 30%
#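 Enhancer read-out: after compound pinning and an initial kinetic agonist-mode read, an EC20 of TRH (10 nM final) was injected and fluo-8 calcium signal (Ex 480/Em 530) followed at 1 s/cycle for 100 cycles in TRHR-expressing cells.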
# TRHR agonist – qHTS for Small Molecule Agonists and Allosteric Enhancers of Human TRH Receptor: Primary Screen for Agonists | Thyrotropin-releasing hormone receptor (Homo sapiens), P34981 | 360,000 tested, 0.18% active | activation, % at 2 µM | TRHR cells, calcium flux fluo-8, FDSS agonist mode
#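 In this calcium-flux screen, cells bearing human TRHR are dye-loaded with fluo-8, baselined for 10 cycles, then exposed to library compounds; positive kinetic calcium responses during the agonist phase mark hits, with TRH as control.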
# Numbers stand for hits; n = inactive. Cut-off read from the data, not from the text of the source, unless noted: active = activation above about 30%; inactive = the rest.
SMILES,D1 PAM,D1 ag,D1 antag,TRHR PAM,TRHR agonist
COc1ccc(CN2C(=NC(=O)C3CC3)SC3CS(=O)(=O)CC32)cc1OC (stereo not given),n,n,-31,n,n
CCP(=O)(c1cccc([N+](=O)[O-])c1)c1cccc([N+](=O)[O-])c1,n,n,n,n,n
CCOc1ccc(NS(=O)(=O)c2ccc(C(=O)N(C)C)s2)cc1,n,n,n,n,n
Cc1ccc(NC(=O)C2CCC(N3C(=O)C4CCCCC4C3=O)CC2)cc1 (stereo not given),n,n,n,n,n
N#Cc1nc(COc2ccccc2Cl)oc1N1CCCC1,n,n,-31,n,n
Cc1cc(NC(=O)c2cnn(-c3ccccc3)c2-n2cccc2)ccc1Br,n,n,n,n,n
COc1ccc(C2C=C(c3cccc(OC)c3)Nc3c(C(=O)Nc4ccccc4)cnn32)cc1 (stereo not given),n,n,n,n,n
COc1ccc(C)cc1NC(=O)C(=O)NCC(c1cccnc1)N1CCN(c2ccccc2F)CC1 (stereo not given),n,n,-34.3,n,n
c1ccc(COc2ccc(OCCCCN3CCCC3)cc2)cc1,n,35.2,-34.4,n,n
COc1ccc(CCNC(=O)CCc2cn(Cc3ccccc3Cl)c3ccccc23)c(OC)c1,n,n,-35.9,n,n
O=C(COC(=O)c1ccccc1NS(=O)(=O)c1cccs1)NC1CCCCC1,n,n,-54.7,n,n
Oc1ccc(Cl)cc1CNCc1ccc(Cl)cc1,n,n,n,n,n
Cc1cc(C)cc(NC(=O)C(=O)NCC(c2cccnc2)N2CCN(c3ccccc3)CC2)c1 (stereo not given),n,n,n,n,n
CC(C)NCCCOc1ccc(Cl)cc1Br,n,47.0,n,n,n
COc1cccc(N2CCN(C(=O)CCCn3c(=O)[nH]c4ccc(Br)cc4c3=O)CC2)c1,n,n,n,n,n
CC1CCN(CCNC(=O)CCS(=O)(=O)c2ccc(Br)cc2)CC1,n,n,-42.9,n,n
O=C(OCCN1C(=O)c2cccc3c(N4CCOCC4)ccc(c23)C1=O)c1ccc(Cl)cc1Cl,n,165.3,-37.4,n,71.1
CC(=O)c1ccc(N2CCN(c3ccc(S(=O)(=O)NCCN(C)C)cc3[N+](=O)[O-])CC2)cc1,n,n,n,n,n
CCOc1ccccc1Nc1nnc(Cc2ccccc2Cl)c(=O)[nH]1,n,n,-31.7,n,n
Nc1nnnn1/N=C/c1cc(Cl)cc(Cl)c1O,n,126.1,n,n,n
O=C(COc1ccccc1)NCCS(=O)(=O)N1CCN(c2ccccc2)CC1,n,n,-35.4,n,n
COc1ccc(Nc2c3ccccc3nc3ccccc23)cc1,n,n,-95.5,n,n
CN(C)CC/C=C1/c2ccccc2COc2ccccc21,n,n,-74.5,n,n
COCCCNC(=O)CSc1nc2cc3c(cc2c(=O)n1CCCCCC(=O)NCCc1ccc(OC)c(OC)c1)OCO3,n,n,n,n,n
Cc1ccc(C)c(Nc2nn3c(=O)c4ccc(C(=O)NCc5cccs5)cc4nc3s2)c1,n,n,n,n,n
SMILES,D1 PAM,D1 ag,D1 antag,TRHR PAM,TRHR agonist
Cc1nn(Cc2ccccc2Cl)c2sc(C(=O)Nc3ccccc3N3CCOCC3)cc12,n,n,-38,n,n
COc1ccccc1-n1nnnc1SCC(=O)N(C)C1CCS(=O)(=O)C1 (stereo not given),n,n,-38,n,n
COc1ccc(N2C(=O)C3C4C=CC(CC4)C3C2=O)c([N+](=O)[O-])c1 (stereo not given),n,n,n,39.0,n
COc1ccc(C)cc1NC(=O)N(C(C)C)C1CCN(C(C)=O)CC1,n,n,n,n,n
CCN(CC)C(=O)NC1CC2CCCC(C1)N2Cc1ccccc1 (stereo not given),n,n,n,n,n
CC(C)(C)c1cc2cccnc2n1Cc1cccc(Cl)c1,n,n,-31,n,n
Cc1nn(CCC(=O)NC(C)C)c(=O)c2nn(-c3ccccc3)c(C)c12,n,n,n,n,n
CCC(C)NC(=O)COC(=O)Cc1sc(N)nc1-c1ccc(C)cc1 (stereo not given),n,n,-60,n,n
O=C(CCc1nnc2n(Cc3ccccc3Cl)c(=O)c3ccccc3n12)Nc1ccc(F)cc1,n,n,n,n,n
Cc1ccc(-n2ncc(C(=O)N3CCN(Cc4ccccc4)CC3)c2C2CCN(C(=O)OC(C)(C)C)CC2)c(C)c1,n,n,n,n,n
CCOC(=O)N1CCN(c2ccc(C(=O)c3ccccc3)cc2F)CC1,n,n,-42,n,n
CCOC(=O)CN1C(=O)C(=O)N(Cc2cccc(C)c2)C1=O,n,33,n,n,n
CC(C)Oc1ccc(CNC(=O)Cn2ncn3nc(-c4cccs4)cc3c2=O)cc1,n,n,n,n,n
CCCCn1c(=N)n(CC(O)COc2ccccc2)c2ccccc21 (stereo not given),n,n,n,n,n
CCOc1ccc(OCCC(=O)OCC(=O)N2CCN(S(=O)(=O)c3ccc(Cl)cc3)CC2)cc1,n,n,-31.9,n,n
CCSc1nc2sc3c(c2c(=O)n1-c1ccc(C)cc1)CCCC3,n,n,n,n,n
Cc1ccc(OCC(=O)NNC(=S)NC(=O)c2cccs2)c(C)c1,n,n,n,n,n
O=C(Cc1ccccc1)Nc1ccc(SC(F)F)cc1,n,n,-40,n,n
Cc1cc(C)c(-c2csc(NC(=O)/C=C/c3cccs3)n2)c(C)c1,n,n,-36.9,n,n
NC(=O)N/N=C/c1coc2ccc3ccccc3c2c1=O,n,n,-71,n,n
Cc1nn(CCC(=O)NCc2ccc(Cl)cc2)c(=O)c2nn(-c3ccccc3)c(C)c12,n,n,n,n,n
CSc1nnc(N2C(=O)C(O)=C(C(=O)c3ccco3)C2c2ccccc2F)s1 (stereo not given),n,98,n,n,n
CCOC(=O)CN(Cc1sccc1C)C(=O)Nc1cccc(OC)c1,n,n,-36.6,n,n
Cn1c(=O)n(C)c2cc(NS(=O)(=O)c3ccc(F)cc3)c(NCc3ccccc3)cc21,n,n,n,n,n
O=C(O)CCC(=O)NNC(=O)c1cccc(Br)c1,n,n,n,n,n
O=C(COC(=O)Cc1ccc(Cl)cc1)NCc1ccc2c(c1)OCO2,n,n,n,n,n
COc1ccc(CCNC(=O)C2=C(C)C(=O)OC23CCCCC3)c(OC)c1OC,n,n,n,31.3,n
COc1ccc(CNC(=O)CCc2cn(C)c3ccccc23)cc1,n,n,n,n,n
CCOC(=O)c1c(C)n(-c2ccc(C)cc2)c2ccc(O)c(CN(C)C)c12,n,34,n,n,n
